BoNT-A LC inh2 – inhibitors of Botulinum neurotoxin A light chain protease | multiplex microsphere protease substrate cleavage, flow cytometry | inhibition, % at 10 µM | 0.17% of 360,000 active; also: plate controls were buffer without enzyme for full effect and enzyme alone for no effect
Anthrax LF inh2 – anthrax lethal factor protease inhibition; P15917; multiplex microsphere protease cleavage assay, LF; inhibition, % at 10 µM; 0.12% of 360,000 active; AID 588501; also: plate controls were buffer without enzyme for full effect and enzyme alone for no effect
Autofluor counter – counter-screen for toxin protease inhibitors: compound fluorescence; compound autofluorescence counterscreen, microsphere flow cytometry; stronger effect = higher value; fluorescence intensity (no concentration beside the values); 3.1% of 360,000 active; AID 624483; in the data active = fluorescence intensity above about 16000; inconclusive = no clear call, values can overlap the other calls
3CLpro inhibitor – SARS-CoV 3CLpro protease inhibition. P0C6X7. recombinant SARS-CoV 3CLpro, quenched FRET peptide cleavage. inhibition, % at 6 µM. 0.14% of 290,000 active. AID 1706; in the data active = inhibition above about 12%
BoNT-F LC inh – BoNT F light chain protease inhibition; Multiplex microsphere protease cleavage assay, flow cytometry; inhibition, % at 10 µM; 0.22% of 360,000 active; AID 588497; in the data active = inhibition above about 35%, passing the limit was not always enough; inconclusive = no clear call, values can overlap the other calls; also: plate controls were buffer without enzyme for full effect and enzyme alone for no effect
CCHFV vOTU inh – blocks the CCHF virus ovarian tumor domain protease | 0.55% of 370,000 active | AID 651958 | CCHFV vOTU protease, Pep-AMC fluorescence | inhibition, % at 11.5 µM; in the data active = inhibition above about 30%; also: 0% = vehicle wells with enzyme and 100% = no enzyme wells
Starred values were filed as active, the others as inactive; ? = inconclusive; / = not tested or not shown; ! = not confirmed by another sample. Compounds with a hit are over-represented: about 3.9% of the library has one in this group of screens. Rule as the data show it, unless noted: active = inhibition above about 30%; inconclusive = no clear call, values can overlap the other calls; inactive = below that.

SMILES | BoNT-A LC inh2 | Anthrax LF inh2 | Autofluor counter | 3CLpro inhibitor | BoNT-F LC inh | CCHFV vOTU inh
COc1ccc(OC)c(NC(=O)c2ccc(S(=O)(=O)N3CCN(C)CC3)cc2)c1 | 0.5 | -0.6 | 22427* | -3.0 | -2.2 | -7.1
CCCCn1nnnc1NCc1ccc(N(CC)CC)cc1 | -1.7 | -3.5 | 23951* | 3.2 | -3.2 | 15.5
CCOc1ccccc1N1CCN(Cc2cccc(OC)c2OC)CC1 | 0.5 | 0.5 | 16205* | -4.9 | -2.6 | 0.0
O=C(/C=C/c1ccc(F)cc1)NCCC1=CCCCC1 | -1.0 | -2.0 | 23985* | 2.6 | -7.1 | 0.4
COCc1cc(C)nc(NCCc2ccccc2)c1C#N | 0.1 | -1.4 | 2631 | -1.3 | 3.1 | -58.3
COC(=O)[C@H]1C[C@@]2(c3ccccc3)c3ccccc3N(S(=O)(=O)c3ccccc3)[C@H]2N1 | / | / | / | / | / | 5.6
CCn1c(SCC(=O)c2ccc(O)c(O)c2)nnc1-c1ccc(C)cc1 | 0.0 | -2.0 | 2923 | 3.4 | -1.3 | 13.3
CC(=O)Nc1cccc(NC(=O)CSc2nc(C)c(C)c(C)c2C#N)c1 | ? | -0.1 | 21241* | -2.0 | 4.7 | -3.2
Cc1ccc(C(=O)N2CCC(Oc3cccnc3)CC2)c(C)c1 | / | / | / | / | / | -2.2
O=C(CSc1cccc(C(F)(F)F)c1)Nc1ccc(Cl)cc1Cl | ? | -0.2 | 19968* | -2.3 | -2.0 | 11.0
COc1ccccc1N1CCN(C(=O)CNC(=O)c2cn(-c3ccccc3OC)c(=O)c3ccccc23)CC1 | -1.7 | -2.3 | 4597 | 7.8 | -4.6 | -8.1
NC(=S)N/N=C/c1cc([N+](=O)[O-])ccc1Cl | -0.1 | -1.4 | 4076 | -2.9 | 2.0 | 12.6
COc1cc(C(=O)Nc2ccc(S(=O)(=O)NC(C)(C)C)cc2)cc(OC)c1OC | 1.0 | 0.1 | 9618 | -1.2 | 4.8 | 0.8
CN1CCN(NC(=O)c2cc([N+](=O)[O-])cc([N+](=O)[O-])c2)CC1 | 2.1 | 0.8 | 18837* | -1.4 | -1.9 | 2.5
Cc1ccc(S(=O)(=O)NC(=O)Nc2ccc(F)cc2)cc1 | 0.4 | -2.2 | 16339* | 1.2 | 2.9 | 11.8
Cc1c(NC(=O)CC(=O)Nc2c(C)n(C)n(-c3ccccc3)c2=O)c(=O)n(-c2ccccc2)n1C | 0.7 | 1.3 | 7785 | 6.3 | 0.1 | 6.1
O=C(C1CCCO1)N1CCN(S(=O)(=O)c2ccccc2)CC1 (stereo unspecified) | -1.9 | 0.3 | 22925* | 1.5 | 0.1 | /
C[C@@H]1ON(C)[C@H]2C[C@H]3c4[nH]c5c(-c6ccccc6F)cccc5c4CCN3C(=O)[C@@H]12 | / | / | / | / | / | 8.5
COc1cccc(C(=O)N(Cc2ccccc2)Cc2cc3cc4c(cc3[nH]c2=O)OCCO4)c1 | -1.9 | -5.6 | 20933* | 3.0 | -2.5 | -14.7
O=C1OCc2cc(NC(=O)C3CCCCC3)ccc21 | ? | -0.2 | 20191* | -0.5 | -2.3 | 0.6
COC(=O)[C@@H]1C[C@@]2(c3ccccc3)c3ccccc3N(S(=O)(=O)c3ccccc3)[C@H]2N1C(=O)CNC/C=C(\C)CCC=C(C)C | / | / | / | / | / | 11.5
O=C(Cc1cccs1)NCc1ccccc1F | -5.0 | -0.2 | 21726* | 0.5 | -4.6 | -5.0
COC(=O)c1ccc(Cn2ccc3ccc(-c4ccc5ccn(C(=O)c6cccc(OC)c6)c5c4)cc32)cc1 | / | / | / | / | / | 0.2
N#Cc1ccc(/C=C2\CC3(OC(=O)c4ccc(F)cc4)CCCN2C3)cc1 (stereo unspecified) | / | / | / | / | / | 3.7
C#CCNc1cc(C)nc2ncnn12 | ? | -0.5 | 24731* | -0.1 | -4.8 | 6.2
SMILES | BoNT-A LC inh2 | Anthrax LF inh2 | Autofluor counter | 3CLpro inhibitor | BoNT-F LC inh | CCHFV vOTU inh
CCCCCCCCN1C(=O)[C@@H](CC(=O)N2CCC(c3ccccc3)CC2)C[C@@]2(C(=O)OC)C1=C[C@H](C(C)C)O[C@@H]2C1CC1 | / | / | / | / | / | 18.6
COc1ccc(-c2c(C)nn(-c3ccccc3)c2N)cc1 | ? | -1.2 | 20023* | -2.7 | 5.1 | 1.9
N=c1n(CCO)c2ccccc2n1Cc1ccccc1 | -0.6 | 1.2 | 2521 | 1.4 | -11.6 | -5.9
COc1ccc(OC)c(NC(=O)C2CC(=O)N(c3ccccc3)C2)c1 (stereo unspecified) | -0.4 | -1.1 | 2457 | -3.8 | -4.6 | 4.5
Cc1ccc2nc(/C(C#N)=C\c3cc(C)n(-c4cccc([N+](=O)[O-])c4)c3C)[nH]c2c1 | ? | -3.2 | 16239* | 7.9 | -4.8 | 3.3
Cc1ccc(S(=O)(=O)c2c(N)n(NC(=O)C3CC3)c3nc4ccccc4nc23)cc1 | -0.5 | -3.5 | 16643* | 3.4 | 0.7 | -267.2
COC(=O)c1ccc(Oc2nc(Nc3ccccc3)nc(N(C)C)n2)cc1 | -4.0 | 0.4 | 20995* | 4.6 | -5.7 | 12.4
COc1ccc(/C=C(/C#N)C(=O)NC2CCCCC2)cc1Br | 0.9 | 0.6 | 3886 | 3.4 | 35.8* | -23.4
COCCCNC(=O)C[C@H]1C(=O)N(Cc2ccc(OC)cc2)C2=CCCCC[C@@]21C(=O)OC | / | / | / | / | / | 6.7
Cc1ccc(C(=O)NCc2ccco2)cc1Br | ? | -3.9 | 14302 | 2.8 | 5.7 | 5.6
C=CCN1C(=O)[C@H](CC(=O)NCc2ccccc2)[C@@]2(C(=O)OCC)CCCC=C12 | / | / | / | / | / | -2.9
CN1CCN(S(=O)(=O)c2ccc(Cl)cc2)CC1 | 0.1 | -9.0 | 3891 | -2.7 | -2.4 | -11.8
CCCN1CCC2(CC1)NC(C(=O)O)Cc1c2[nH]c2ccccc12 (stereo unspecified) | 1.3 | 0.0 | 3821 | 1.0 | -4.3 | /
CCOC(=O)c1c(NC(=O)COC(=O)c2cnc(C)cn2)sc(C(=O)N(C)C)c1C | -79.8 | -10.7 | 16695* | / | -106.0 | 1.9
CC1(C(=O)NC2CCCCC2)CCC(=O)N1Cc1ccc2c(c1)OCO2 (stereo unspecified) | -0.3 | -9.7 | 3271 | 2.7 | 6.6 | 4.3
COc1cc(NC(=O)C2CCCN(S(=O)(=O)c3ccc(Cl)s3)C2)cc(OC)c1 (stereo unspecified) | / | / | / | / | / | -0.9
Cc1ccc(N/C(SCc2ccccc2C)=C(/C#N)C(=O)NCc2ccco2)cc1C | -1.1 | -7.1 | 22786* | 2.8 | -1.6 | 9.5
C(=N\Nc1nc2ccccc2[nH]1)/c1ccccc1 | -0.3 | -3.0 | 3861 | 0.7 | -10.7 | -0.3
O=C(Nc1ccccc1C(=O)NCc1ccccc1)c1ccccc1 | 2.4 | -3.3 | 22302* | 2.3 | 2.9 | 2.1
CCCc1cc(N2CCCC(C(=O)Nc3cc(Cl)ccc3OC)C2)n2ncnc2n1 (stereo unspecified) | ? | 1.4 | 16461* | 2.6 | 0.2 | -15.2
COC(=O)[C@@H]1N=C(c2ccc(OC)cc2)O[C@]12C(=O)N(Cc1cn(-c3ccccc3)nn1)c1cccc(Cl)c12 | / | / | / | / | / | 3.3
N#CCCCn1c(-c2ccccc2)noc1=O | ? | -4.4 | 23665* | -1.0 | -1.7 | -1.1
COc1ccc(CNCC#Cc2cccnc2)c(OC)c1 | / | / | / | / | / | 0.5
CCN(CC)C(=O)C1CCCN(Cc2ccc(OC)c(C)c2C)C1 (stereo unspecified) | ? | -1.0 | 21287* | 1.2 | 1.9 | -0.1
O=C1COc2ccc(OCc3ccc(F)cc3)cc21 | -2.0 | -1.1 | 23249* | -4.9 | -0.3 | -1.6
O=C(CSc1nnc(-c2ccncc2)n1CC1CCCO1)Nc1cccc(O)c1 (stereo unspecified) | 1.4 | -3.7 | 22751* | -1.6 | 2.6 | 0.6
